Screening data as filed in PubChem BioAssay.
PME-1 primary = PME-1 inhibitors via competitive probe labeling, primary screen, biochemical, fluorescence polarization, FP-Rh probe, HTS; Protein phosphatase methylesterase 1 (Homo sapiens), Q9Y570; recombinant PME-1; inhibition, % at 5.9 µM; hit rate 0.53% among 320,000;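 active = inhibition above the campaign mean of all compounds plus 3 SD, cut at about 26% in these data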;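 also: competitive labeling of PME-1 active site by serine hydrolase directed probe; 0% = PME-1 with DMSO and 100% = wells lacking PME-1 enzyme; inhibitors block probe labeling so polarization falls and inhibition rises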
GSTO1 inh = inhibitors of recombinant GSTO1, primary screen, counter-screen for RBBP9 inhibitor project, biochemical, fluorescence polarization; Glutathione S-transferase omega-1 (Homo sapiens), P78417; activity-based probe fluorescence polarization; inhibition, % at 5.96 µM; hit rate 1.1% among 300,000; AID 1974, 2009;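 active = inhibition above the campaign mean inhibition plus 3 SD, cut at about 35% in these data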;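 also: 0% = GSTO1-1 with DMSO and 100% = wells lacking GSTO1-1 enzyme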
LYPLA2 inh = LYPLA2 inhibitors, primary screen, counter-screen for PME1 inhibitor project, biochemical, fluorescence polarization, FP-Rh probe ABPP; Acyl-protein thioesterase 2 (Homo sapiens), O95372; recombinant LYPLA2; inhibition, % at 5.9 µM; hit rate 0.38% among 320,000; AID 2177, 2009;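 active = inhibition above the screen-wide mean plus 3 SD, limit set per campaign, cut at about 26% in these data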;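 also: 0% = LYPLA2 with DMSO and 100% = wells lacking LYPLA2 enzyme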
PAD4 inh = human PAD4 inhibitors, primary screen, biochemical, fluorescence polarization, 1536-well format; inhibition, % at 6.36 µM; hit rate 0.41% among 330,000; recombinant PAD4, RCA probe fluorescence polarization; Protein-arginine deiminase type-4 (Homo sapiens), Q9UM07;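 active = percent inhibition above a cutoff equal to the mean of all tested compounds plus 3 SD, cut at about 15% in these data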;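 also: 0% = PAD4 with RCA probe and DMSO and 100% = probe without PAD4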
Target sequence (Q9UM07 whole entry, looked up): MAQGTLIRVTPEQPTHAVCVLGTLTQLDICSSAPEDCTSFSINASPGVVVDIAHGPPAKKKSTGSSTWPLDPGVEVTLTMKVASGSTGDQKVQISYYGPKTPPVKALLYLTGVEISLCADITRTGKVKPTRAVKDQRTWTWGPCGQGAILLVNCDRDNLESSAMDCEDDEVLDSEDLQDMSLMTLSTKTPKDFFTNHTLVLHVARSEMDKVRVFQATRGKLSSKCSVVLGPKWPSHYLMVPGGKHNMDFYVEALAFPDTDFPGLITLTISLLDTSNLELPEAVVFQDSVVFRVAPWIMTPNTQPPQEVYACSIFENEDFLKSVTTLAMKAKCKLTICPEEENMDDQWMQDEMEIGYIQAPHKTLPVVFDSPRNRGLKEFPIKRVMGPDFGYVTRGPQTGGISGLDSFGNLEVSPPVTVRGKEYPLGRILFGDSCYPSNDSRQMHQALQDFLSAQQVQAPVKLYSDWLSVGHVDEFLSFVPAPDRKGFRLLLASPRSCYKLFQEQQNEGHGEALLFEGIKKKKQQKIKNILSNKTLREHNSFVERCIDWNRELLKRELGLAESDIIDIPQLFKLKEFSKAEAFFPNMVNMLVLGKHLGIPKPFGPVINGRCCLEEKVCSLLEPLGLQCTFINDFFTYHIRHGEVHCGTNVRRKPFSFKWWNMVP
Fam108B counter = mouse Fam108B serine hydrolase inhibitors, primary screen, counter-screen for RBBP9 inhibitor project, biochemical, fluorescence polarization. AID 1947, 2009. inhibition, % at 9.51 µM. hit rate 0.33% among 300,000. recombinant Fam108B, FP-Rh probe fluorescence polarization;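 active = inhibition above the screen mean inhibition plus 3 SD, computed separately per campaign, cut at about 18% in these data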;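 also: inhibitors lower polarization as less probe binds the enzyme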
LYPLA1 inh = LYPLA1 inhibitors, primary screen, counter-screen for PME1 inhibitor project, biochemical, fluorescence polarization, FP-Rh probe ABPP | Acyl-protein thioesterase 1 (Homo sapiens), O75608 | recombinant LYPLA1 | inhibition, % at 5.9 µM | hit rate 0.16% among 320,000 | AID 2174, 2009;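 active = inhibition above the mean of all tested compounds plus 3 SD, set per campaign, cut at about 14% in these data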;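 also: inhibitors block serine hydrolase probe labeling of LYPLA1 so polarization falls; 0% = enzyme with DMSO and 100% = wells lacking LYPLA1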
Fam108b confirm = mouse Fam108b serine hydrolase inhibitors, confirmation, counter-screen for RBBP9 inhibitor project, biochemical, fluorescence polarization, triplicate | hit rate 44% among 930 | shares compounds with Fam108B counter | recombinant Fam108b, FP-Rh probe fluorescence polarization | inhibition, % at 9.51 µM;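 active = inhibition above a limit from the primary screen, the mean over all compounds plus 3 SD, cut at about 19% in these data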;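 also: 0% = median of active Fam108b wells and 100% = catalytically dead S170A mutant; inhibitors free the probe so polarization falls as inhibition rises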
Fam108b ABPP HTS = inhibition of mouse Fam108b by HTS hits, late-stage follow-up, biochemical, gel-based ABPP, soluble recombinant form | shares compounds with Fam108B counter | fluorophosphonate probe | inhibition, % at 20 µM | hit rate 44% among 260; in the data active = inhibition above about 40%
GSTO1 confirm = GSTO1 inhibitor hit confirmation, counter-screen for RBBP9 inhibitor project, biochemical, fluorescence polarization, triplicate | hit rate 54% among 2,400 | inhibition, % at 5.96 µM | recombinant GSTO1, probe fluorescence polarization | AID 2176, 2009 | shares compounds with GSTO1 inh;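 active = inhibition above the primary screen's cutoff, its mean inhibition plus 3 SD, cut at about 35% in these data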;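 also: loss of polarization as inhibitors block binding of rhodamine sulfonate ester activity probe; 0% = GSTO1 with DMSO and 100% = wells lacking GSTO1 enzyme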
LYPLA2 confirm = LYPLA2 inhibitors, retest, confirmation, counter-screen for PME1 inhibitor project, biochemical, fluorescence polarization, FP-Rh probe ABPP; shares compounds with LYPLA2 inh; inhibition, % at 5.9 µM; hit rate 72% among 1,100; recombinant LYPLA2; AID 2232, 2010;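 active = mean inhibition across replicates above the hit cutoff set in the primary screen, cut at about 26% in these data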;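 also: blocked labeling of the enzyme by serine hydrolase FP-Rh probe lowers polarization; 0% = enzyme with DMSO and 100% = wells lacking LYPLA2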
An asterisk follows results filed as active; . = no result shown; ! = not confirmed by another sample. An excerpt weighted towards active compounds, which were near 1.8% of everything screened.

SMILES	PME-1 primary	GSTO1 inh	LYPLA2 inh	PAD4 inh	Fam108B counter	LYPLA1 inh	Fam108b confirm	others
CNCCc1ccc(O)c(O)c1	0	73*	2	-5	-1	-2	.	GSTO1 confirm=8
NC(Cc1cc(O)c(O)cc1O)C(=O)O (configuration not stated)	38*	72*	3	-20	80*	-24	101*	Fam108b ABPP HTS=50*
CN(C)[C@@H]1C(=O)C(C(N)=O)=C(O)[C@@]2(O)C(=O)C3=C(O)c4c(O)cccc4[C@@](C)(O)[C@H]3[C@H](O)[C@@H]12	-6	61*	4	-4	59*	-3	67*!	Fam108b ABPP HTS=0;GSTO1 confirm=69*
CC(C)C(=O)c1cn(Cc2ccccc2C#N)c2ccccc12	39*	9	-4	-12	-1	0	.
COC(=O)C1=C(c2ccc(OC)c(OC)c2)C[C@@H]2CC[C@H]1N2C(=O)NC(C)C	-2	.	4	2	.	0	.
CC(=O)c1ccc2c(c1)C1C(Cl)C(Sc3ccccc3[N+](=O)[O-])CC1C(C(=O)O)N2 (configuration not stated)	31*	5	13	-3	56*	1	5
Cc1cc(NC(=O)CCl)on1	4	73*	3	2	0	0	.	GSTO1 confirm=99*
COC1=CC2C3Cc4ccc(OC)c(O)c4C2(CCN3C)CC1=O (configuration not stated)	-2	.	-8	-1	.	1	.
Nc1c(C(=O)NCc2ccco2)c2nc3ccccc3nc2n1CCN1CCOCC1	28*	-8	2	1	2	2	.
CCOc1ccc2nc(N=Nc3c(O)[nH]c(=S)[nH]c3=O)sc2c1	1	7	1	-8	3	-1	.
O=C1NC(=O)N(Cc2ccco2)C(=O)/C1=C/c1ccc(-c2cccc([N+](=O)[O-])c2)o1	-2	40*	5	0	16	1	.	GSTO1 confirm=27
O=c1[nH]c2ccccc2n1CCCN1CCC(n2c(=O)[nH]c3cc(Cl)ccc32)CC1	-1	3	4	6	19*	0	-4
O=c1[nH]c(=S)[nH]c(O)c1N=Nc1ccc(SC(F)F)cc1	-3	3	1	-1	0	2	.
O=C(N/N=C/c1c(O)n(Cc2ccc(F)cc2)c(=O)[nH]c1=O)c1ccccc1O	19	1	5	0	14	-4	.
COc1ccc(C(=O)N2CCC3(CC2)OCCO3)cc1	4	7	-3	1	2	-1	.
O=C(O)c1cccc2c1NC(C(=O)O)C1CC(Sc3ccccc3[N+](=O)[O-])C(Cl)C21 (configuration not stated)	18	39*	29*	4	75*	12	54*	Fam108b ABPP HTS=0;GSTO1 confirm=-21;LYPLA2 confirm=12
Nc1c(C(=O)NCCCc2ccccc2)c2nc3ccccc3nc2n1Cc1cccs1	2	58*	0	-13	34*	-2	21*	GSTO1 confirm=-1
CC(C)C[C@H]1C(=O)N2CCCC2[C@]2(O)O[C@](NC(=O)[C@@H]3C=C4c5cccc6[nH]cc(c56)CC4N(C)C3)(C(C)C)C(=O)N12 (some centres not stated)	12	48*	4	18*	19*	0	17
CC(Cc1ccccc1)NC(=O)/C=C/c1ccc(Cl)cc1 (configuration not stated)	-2	-1	-4	-1	-1	-3	.
COC(=O)C(O)(c1c(C)[nH]n(-c2ccccc2)c1=O)C(F)(F)F (configuration not stated)	1	50*	9	4	2	2	.	GSTO1 confirm=52*
Cc1ccccc1NC(=S)NC(NC(=O)CF)C(Cl)(Cl)Cl (configuration not stated)	9	2	1	0	-3	0	.
C[C@]12CC[C@@H](O)CC1=CCC1C2CC[C@@]2(C)C1C[C@@H](F)[C@@H]2O (some centres not stated)	.	.	.	3	.	.	.
O=C1NC(=O)C(=Cc2ccc(Oc3ccc([N+](=O)[O-])cc3)cc2)C(=O)N1	-1	49*	38*	-9	1	6	.
Cn1ccc(NC(=O)CCl)n1	-1	62*	2	-2	-2	4	.	GSTO1 confirm=85*
COc1cccc(C2CCN(CC(=O)Nc3cc(Cl)ccc3OC)CC2O)c1 (configuration not stated)	2	-3	2	1	6	-1	.
SMILES	PME-1 primary	GSTO1 inh	LYPLA2 inh	PAD4 inh	Fam108B counter	LYPLA1 inh	Fam108b confirm	others
NP(=O)(Oc1ccccc1Cl)Oc1ccccc1Cl	98*	6	3	-2	0	2	.
C=CCn1c(O)c(N=Nc2c(C)n(C)n(-c3ccccc3)c2=O)c(=O)[nH]c1=S	-2	36*	-1	-2	-2	-3	.
Cc1ccc(S(=O)(=O)N2CN3CCN(C3)C2)cc1	4	2	4	0	3	1	.
CN1CCN(C(=O)COc2ccc(S(=O)(=O)NC3CCCCC3)cc2Cl)CC1	3	2	3	-2	1	-1	.
CN(C)[C@@H]1C(=O)C(C(N)=O)=C(O)[C@@]2(O)C(=O)C3=C(O)c4c(O)cccc4[C@@](C)(O)C3C[C@@H]12 (some centres not stated)	-4	72*	6	-2	5	0	.
CC(C)(C)[C@]1(O)C[C@@H]2OC(=O)C[C@@]23C(=O)O[C@@H]2OC(=O)[C@@H](O)C213 (some centres not stated)	.	.	.	4	.	.	.
COc1cccc(CCNCc2c(F)cccc2F)c1	1	1	-4	-1	5	-1	.
C=CCN1CCc2cccc3c2[C@H]1Cc1ccc(O)c(O)c1-3	1	87*	-6	-6	0	-6	.	GSTO1 confirm=17
Cc1cc(N=Nc2ccccc2C)ccc1N	8	-4	6	-5	-1	1	.
